In PubChem BioAssay (NCATS):
Inconclusive results are not listed. Active and inactive are the calls of the source. Calls come from the whole dose curve; as a rule, active = well fitted curve in the direction sought with a large enough effect; inconclusive = small, poorly fitted or top-dose-only effect, or another doubt; inactive = no such curve, though single readings can be large; an effect the other way counts as inactive or inconclusive.

Legend:
[1] = qHTS Assay for Identifying Gametocytocidal Compounds (AID 743244);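 note: % is set by controls: 0 for no effect and ±100 for the full control effect; actives lower the fluorescent signal which means gametocytes are killed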; details: P. falciparum 3D7 stage III-V gametocytes, alamarBlue, 72 h; max response: hits give low values
How it was run: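 In this qHTS viability screen, late-stage 3D7 gametocytes are incubated with compound for 72 h, then with alamarBlue for 24 h; reduced resorufin fluorescence marks killing.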

[2] = qHTS assay for measurement of the activity of small molecule inhibitors on Zika virus induced Caspase-3 activity in human astrocytoma cells (AID 1224859); details: SNB-19 ZIKV-induced caspase-3/7, luminescence, 6 h; series mostly up to 45.7 µM;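 note: plate controls were ZIKV-infected untreated cells for no effect and uninfected cells for full effect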
How it was run: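 A cell-based luminescent caspase-3/7 assay used SNB-19 cells infected with ZIKV (2 FFU/cell) for 6 h following 1 h compound pretreatment.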

[3] = qHTS assay to identify small molecule inhibitors of chordoma cells - UCH-1 (AID 1259355); details: UCH-1 chordoma viability, CellTiter-Glo, 48 h, combination, with auranofin plus four topoisomerase inhibitors; series mostly up to 46.1 µM; note: % is set by controls: 0 for no effect and ±100 for the full control effect; nearly all actives have a fitted effect of over 55% in size
How it was run: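 Luminescent ATP read-out (CellTiter-Glo, 30min at room temperature) measured viability of UCH-1 cells exposed for 48hr to test drugs at 15 concentrations, co-dosed with a five-agent combination of auranofin, camptothecin, doxorubicin, rubitecan and topotecan.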

[4] = qHTS assay to identify small molecule inhibitors of chordoma cells - UCH-2 (AID 1259356); details: UCH-2 chordoma viability, CellTiter-Glo ATP luminescence, 48 h; series mostly up to 46.1 µM; note: % is set by controls: 0 for no effect and ±100 for the full control effect
[5] = P-glycoprotein substrates identified in KB-8-5-11 adenocarcinoma cell line, qHTS therapeutic library screen (AID 1346987); details: KB-8-5-11 (P-gp overexpressing) viability, CellTiter-Glo, 72 h; series mostly up to 44.5 µM; note: % is set by controls: 0 for no effect and ±100 for the full control effect; nearly all actives have a fitted effect of over 65% in size
How it was run: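 P-gp-mediated resistance screen: KB-8-5-11 cells treated 72 h with compounds in dose-response. CellTiter-Glo viability.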

[6] = qHTS assay for cell viability of HEK293 cells (AID 743288); details: ATP luminescence (CellTiter-Glo), 18 h, hits give low values; note: % is set by controls: 0 for no effect and ±100 for the full control effect; nearly all actives have a fitted effect of over 50% in size
How it was run: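 Environmental chemicals tested in qHTS format against parental HEK293 cells; 18 h treatment, 37 C; read-out ATP luminescence (CellTiter-Glo), 30 min RT development.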

[7] = qHTS assay for cell viability of the p53RE-bla HCT-116 cell line (AID 743292); details: p53RE-bla HCT-116 viability, ATP luminescence, 16 h; series mostly up to 95 µM; note: % is set by controls: 0 for no effect and ±100 for the full control effect; nearly all actives have a fitted effect of over 55% in size
How it was run: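 ATP-based luminescence, 16 h compound exposure at 37 C, p53RE-bla HCT-116 cells at 4,000/well.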

CC(C)Cc1ccc(CC(=O)O)cc1
inactive: max response [1] 6.47% | outcome [2] | Potency [3] | Potency [4] | Potency [5]

CC(=O)O[C@H]1C[C@@H]2CC[C@@H]3[C@H](CC[C@@]4(C)[C@H]3C[C@H]([N+]3(C)CCCCC3)[C@@H]4OC(C)=O)[C@@]2(C)C[C@@H]1N1CCCCC1
inactive: max response [1] -2.39% | outcome [2] | Potency [3] | Potency [4] | Potency [5]

CC(O)Cn1cnc2c1c(=O)n(C)c(=O)n2C (configuration not stated)
inactive: max response [1] 5.34% | outcome [2] | Potency [3] | Potency [4] | Potency [5]

NCCNC(=O)c1ccc(Cl)cn1
inactive: max response [1] -2.71% | outcome [2] | Potency [3] | Potency [4] | Potency [5]

OC[C@H]1O[C@@H]2O[C@H]3[C@H](O)[C@@H](O)[C@@H](O[C@H]4[C@H](O)[C@@H](O)[C@@H](O[C@H]5[C@H](O)[C@@H](O)[C@@H](O[C@H]6[C@H](O)[C@@H](O)[C@@H](O[C@H]7[C@H](O)[C@@H](O)[C@@H](O[C@H]8[C@H](O)[C@@H](O)[C@@H](O[C@H]1[C@H](O)[C@H]2O)O[C@@H]8CO)O[C@@H]7CO)O[C@@H]6CO)O[C@@H]5CO)O[C@@H]4CO)O[C@@H]3CO
inactive: max response [1] 2.64% | max response [6] -3.67% | outcome [7] | outcome [2] | Potency [3] | Potency [4] | Potency [5]

O=C(NCCc1c[nH]c2ccccc12)c1cccnc1
inactive: max response [1] -3.02% | outcome [2] | Potency [3] | Potency [4] | Potency [5]

N#CCC(=O)NN
inactive: max response [1] -7.78% | outcome [2] | Potency [3] | Potency [4] | Potency [5]
